Laboratory results as given in the supplement of paper PMC10646978.
± gives the standard deviation.

Assays:
Details in all cases: modulator concentration 10 µM
[1] = tested on: RAW-Dual (murine macrophage reporter line); test: NF-kB reporter (SEAP) activity fold change vs agonist alone; higher = enhanced NF-kB activity
Outline: (§1)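 In 384-well plates holding 50 000 RAW-Dual murine macrophage reporter cells per well, compound at 10 μM final was pre-incubated for 1 hour at 37 °C, after which a PRR agonist was added overnight. Supernatant SEAP read with QUANTI-Blue at 620 nm absorbance reported NF-κB, and Lucia luciferase read with QUANTI-Luc luminescence reported IRF. Fold change values come from dividing each reporter signal by the mean of agonist-only control wells on the same plate, averaged over replicate plates with propagated errors.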

[2] = tested on: RAW-Dual (murine macrophage reporter line); test: IRF reporter (Lucia luciferase) activity fold change vs agonist alone; higher = enhanced IRF activity
Outline: as §1

[3] = tested on: RAW-Dual (murine macrophage reporter line); test: viability score (confluency relative to resting cells, overnight) (fraction); higher = more viable, active = viable (0.7 or more)
Outline: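 RAW-Dual macrophages in 384-well plates were treated overnight with compound at 10 μM final. IncuCyte imaging recorded confluency, and IncuCyte software built two confluency masks across every imaged well. The viability score expresses confluency relative to resting cells and was judged against a cutoff, which a compound met only if both masks exceeded 70% of resting cells.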

[4] = agonist: CpG ODN 1826 0.5 ug/mL

| SMILES | NF-kB reporter [1, 4] | NF-kB reporter ([1]; agonist: LPS 0.1 ug/mL) | NF-kB reporter ([1]; agonist: MPLA […]) | IRF reporter ([2]; agonist: 3'3'-cGAMP 10 ug/mL) | IRF reporter ([2]; agonist: LPS 0.1 ug/mL) | IRF reporter ([2]; agonist: MPLA […]) | viability score [3] |
| --- | --- | --- | --- | --- | --- | --- | --- |
| NC(=O)CN1C(=O)C2C3c4ccccc4C(c4ccccc43)C2C1=O (centres undefined) | 1.1 ± 0.083 | 0.962 ± 0.073 | 0.965 ± 0.036 | 0.938 ± 0.065 | 0.946 ± 0.092 | 0.976 ± 0.15 | 0.995 (active) |
| O=C1SC(=Cc2ccc([N+](=O)[O-])cc2)C(=O)N1Cc1ccccc1 | 0.98 ± 0.064 | 1.04 ± 0.069 | 0.951 ± 0.071 | 0.989 ± 0.042 | 1.5 ± 0.28 | 1.23 ± 0.12 | 1 (active) |
| CC(C)NCC(O)COc1ccc(CCOCC2CC2)cc1 (centres undefined) | 0.927 ± 0.09 | 1.02 ± 0.1 | 1.06 ± 0.04 | 0.907 ± 0.073 | 0.897 ± 0.029 | 0.764 ± 0.098 | 1 (active) |
| N=C(N)c1ccc(OCCCCCOc2ccc(C(=N)N)cc2)cc1.O=S(=O)(O)CCO.O=S(=O)(O)CCO | 0.243 ± 0.017 | 0.46 ± 0.037 | 0.492 ± 0.027 | 0.715 ± 0.079 | 1.18 ± 0.2 | 0.788 ± 0.16 | 0.305 (inactive) |
| O=[N+]([O-])c1ccc(-n2cccc2C=NNc2nc(N3CCCCC3)nc(N3CCCCC3)n2)cc1 | 0.994 ± 0.087 | 1.01 ± 0.12 | 0.926 ± 0.054 | 0.907 ± 0.039 | 1.38 ± 0.12 | 1.05 ± 0.1 | 1 (active) |
| O=C(O)c1cc(O)ccc1O | 0.972 ± 0.11 | 1.03 ± 0.055 | 0.977 ± 0.023 | 1.03 ± 0.078 | 0.969 ± 0.032 | 0.932 ± 0.11 | 0.996 (active) |
| Cc1cc(C)c(NC(=O)C2C3CCC4C(CCC32)C4(Cl)Cl)c(C)c1 (centres undefined) | 1.01 ± 0.11 | 1.03 ± 0.079 | 1.02 ± 0.062 | 1.03 ± 0.027 | 1.61 ± 0.14 | 1.1 ± 0.11 | 1.01 (active) |
| O=C(O)C=Cc1ccc2c(c1)OCCO2 | 1 ± 0.077 | 0.902 ± 0.075 | 1.14 ± 0.12 | 1.07 ± 0.059 | 1.35 ± 0.2 | 1.47 ± 0.33 | 1.02 (active) |
| Cl.Fc1ccc(C2CCNCC2COc2ccc3c(c2)OCO3)cc1 (centres undefined) | 0.829 ± 0.23 | 0.938 ± 0.089 | 0.918 ± 0.058 | 0.916 ± 0.041 | 1.05 ± 0.18 | 1.07 ± 0.15 | 0.968 (active) |
| O=c1n(CCNS(=O)(=O)Cc2ccccc2)nc(C2CC2)n1-c1ccccc1 | 1.03 ± 0.052 | 1.08 ± 0.09 | 1.1 ± 0.074 | 1.03 ± 0.063 | 1.26 ± 0.08 | 1.22 ± 0.1 | 1.01 (active) |
| O=c1c(O)c(-c2ccccc2)oc2cc(O)ccc12 | 1.21 ± 0.34 | 1.37 ± 0.084 | 1.43 ± 0.15 | 0.764 ± 0.026 | 0.947 ± 0.12 | 0.789 ± 0.077 | 1 (active) |
| CC(=O)Nc1ccc(CC(=O)N2C3C=CCC2CC3)cc1 (centres undefined) | 1.32 ± 0.32 | 1.06 ± 0.059 | 1.04 ± 0.14 | 1.01 ± 0.034 | 1.23 ± 0.14 | 1.14 ± 0.19 | 0.954 (active) |
